Only some compounds are listed: those with a hit (about 3.8% of all), similar ones and a draw of the others.
PTAP-TSG101 blk: qHTS Validation Assay for Inhibitors of HIV-1 Budding by Blocking the Interaction of PTAP/TSG101: Sytravon Library Screen. Fluorescence polarization, FITC-PTAP peptide/Tsg101, 20 min. Potency, µM (titrated, usually from 115 µM), most hits filed as inhibitors. AID 1347069, 2019. Tumor susceptibility gene 101 protein (Homo sapiens), Q99816. 44,000 tested, under 10 active; also: potency is read from the fitted curve at half-maximal effect; 0% is about no effect
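Fluorescence polarization: Tsg101 binding domain (10 uM final) in 10 mM HEPES pH 7.5, 0.15 M NaCl, 0.01% Tween 20, 3 mM EDTA, 0.1 mM TCEP; compounds pinned; FITC-PTAP peptide 50 nM final; 20 min, r.t.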
GALK inh: qHTS Assay for Inhibitors of Human Galactokinase (GALK): NCGC Sytravon Library Screen. P51570. recombinant GALK, Kinase-Glo ATP luminescence, 1 h. Potency, µM (highest dose often 57.5 µM), inactives show at the top dose activity, negative = inhibition, hits mostly inhibitors. 44,000 tested, under 10 active;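 also: plate controls were full GALK reaction for no effect and reaction lacking GALK for full effect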
Target sequence (P51570 whole entry, looked up): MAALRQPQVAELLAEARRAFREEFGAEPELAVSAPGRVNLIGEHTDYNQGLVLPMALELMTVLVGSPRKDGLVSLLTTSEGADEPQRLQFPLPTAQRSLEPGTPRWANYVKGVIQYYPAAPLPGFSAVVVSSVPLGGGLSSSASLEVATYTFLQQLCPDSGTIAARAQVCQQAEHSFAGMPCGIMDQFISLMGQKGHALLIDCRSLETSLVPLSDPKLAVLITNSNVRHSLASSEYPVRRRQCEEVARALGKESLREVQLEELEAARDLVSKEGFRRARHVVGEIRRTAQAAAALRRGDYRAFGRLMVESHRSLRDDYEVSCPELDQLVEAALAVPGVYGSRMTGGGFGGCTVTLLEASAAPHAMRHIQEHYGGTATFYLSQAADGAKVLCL
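Compounds were pinned into ATP buffer, then GALK-galactose mix was added (final 5 nM enzyme, 35 uM ATP, 100 uM galactose, pH 8.0). After 1 h at room temperature, Kinase-Glo Plus was added and luminescence read.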
GPR32 ag: qHTS for Agonists of Human Resolvin D1 Receptor DRV1. 48,000 compounds, 2.5% hits. CHO-K1 GPR32 beta-arrestin PathHunter luminescence, 90 min; zero percent set by DMSO-only wells. AID 1346428, 2018. activation, % at 76.9 µM;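 active = activation of at least 60% and not above a set upper limit, about 1 call in 100 departs from these limits; inconclusive = activation of 40% to 60%, or above that upper limit; inactive = activation under 40%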; also: 0% is about no effect
Target sequence (O75388 whole entry, looked up): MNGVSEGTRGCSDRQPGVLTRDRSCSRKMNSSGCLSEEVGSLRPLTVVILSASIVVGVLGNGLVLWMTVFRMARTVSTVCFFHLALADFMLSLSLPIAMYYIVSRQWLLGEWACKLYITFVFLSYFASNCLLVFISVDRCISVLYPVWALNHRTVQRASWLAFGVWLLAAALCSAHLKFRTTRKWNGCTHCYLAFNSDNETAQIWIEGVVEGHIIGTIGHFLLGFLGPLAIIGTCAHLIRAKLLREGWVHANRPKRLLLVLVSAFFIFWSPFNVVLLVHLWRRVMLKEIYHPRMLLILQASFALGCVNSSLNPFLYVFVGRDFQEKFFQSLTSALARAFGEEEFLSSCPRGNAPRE
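Using DMSO wells as EC0, agonist-induced signal was taken as chemiluminescence from beta-Gal reconstituted upon beta-arrestin recruitment to GPR32 in CHO-K1 cells after 90 min compound treatment.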
NTMT1 inh: Primary qHTS for Inhibitors of N-terminal methyltransferase 1 (NTMT1): MTaseGlo Assay; Potency, µM (top dose mostly 114 µM), for inactives: top-dose activity change, negative = inhibition, actives largely listed as inhibitors; 59,000 compounds, 2.5% hits; NTMT1 MTase-Glo SAH luminescence, purified enzyme;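 also: potency is read from the fitted curve at half-maximal effect; plate controls were DMSO vehicle for no effect and no enzyme for full effect; nearly all actives have a fitted effect of over 65% in size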
OvCa metastasis: Primary qHTS assay for Inhibitors of ovarian cancer metastasis using an organotypic tumor microenvironment (TME) model | Potency, µM (series often up to 45.8 µM), inactives show at the top dose activity change, negative = inhibition, actives largely listed as inhibitors | 46,000 compounds, 0.1% hits | SKOV3ip1-GFP adhesion/invasion on 3D omental model, fluorescence;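 also: potency is read from the fitted curve at half-maximal effect; plate controls were DMSO wells for no effect and tomatine positive control wells for full effect; nearly all actives have a fitted effect of over 65% in size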
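qHTS, 4-pt dose (0.36-46 umol/L); SKOV3ip1-GFP, 1,200 cells/well, no FBS; primary omental fibroblast/mesothelial co-culture 48 h pre-grown; 2 h RT + 16 h 37 C; PBS wash, 4% PFA; GFP count 488/509 nm.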
B2AR arrestin ag: qHTS assay of beta-arrestin-biased ligands of beta2-adrenergic receptor: NCGC Sytravon Library Screen; Beta-2 adrenergic receptor (Homo sapiens), P07550; HTLA Tango cells, beta-arrestin recruitment, luciferase luminescence, 18 h; Potency, µM (doses to about 46.1 µM), actives largely listed as activators; 44,000 tested, under 10 active;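 also: potency is read from the fitted curve at half-maximal effect; 0% = DMSO and full agonism = EC100 isoproterenol or metaproterenol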
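First, Tango cells carrying beta2-AR and beta-arrestin fusions received compound up to 46 microM. After 18 hr at 37 degrees C, luciferase substrate was added for 15 minutes, then luminescence gave %Activity for curve fitting.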
Active calls of the source: *; i = inactive; ? = inconclusive; nt = no result given; ! = not confirmed by another sample; [ ] = another dose, or the depositor's remark. Unless noted, calls follow the shape of the dose curve; as a rule, active = well fitted curve in the direction sought with a large enough effect; inconclusive = small, poorly fitted or top-dose-only effect, or another doubt; inactive = no such curve, though single readings can be large; an effect the other way counts as inactive or inconclusive.

SMILES	PTAP-TSG101 blk	GALK inh	GPR32 ag	NTMT1 inh	OvCa metastasis	B2AR arrestin ag
Cn1nnnc1SCCCNCc1ccccc1OCc1ccccc1Cl	i	-3.8%	25.4	?	-36.4%	i
O=C(CSc1ncc(CO)n1Cc1ccccc1)Nc1nc2ccccc2s1	i	-2.2%	60.3*	10.3%	38.8%	i
C[C@H]1C[C@H]2[C@@H]3CCC4=CC(=O)C=C[C@]4(C)[C@@]3(F)[C@@H](O)C[C@]2(C)[C@@]1(O)C(=O)COP(=O)(O)O	nt	nt	nt	-15.5%[57.5 µM]	nt	nt
Cc1cc(C)cc(NS(=O)(=O)c2ccc3[nH]cc(C(=O)NCCc4ccccc4)c(=O)c3c2)c1	i	8.0%	78.8*	1.2%	-4.3%	i
CCOC(=O)C1CCN(C(=O)Cn2c(=O)cc(C)c3c(C)nn(C)c32)CC1	i	2.7%	42.0	-1.2%	1.3%	i
COc1ccc(NC(=O)Cn2cnc3ccc(S(=O)(=O)N4CCC(C)CC4)cc3c2=O)cc1OC	i	0.1%	112.9*	-4.7%	?	i
CCOC(=O)c1nn(-c2ccccc2)c(=O)c2c(N)scc12	nt	nt	nt	50.1µM*	nt	nt
O=C(C1CCC(CNS(=O)(=O)c2ccc(Br)s2)CC1)N1CCN(c2ccccc2)CC1 (stereo unspecified)	i	2.0%	17.4	-6.4%	-0.1%	i
Oc1cc(NCCN2CCOCC2)cc2cccnc12	nt	nt	nt	-1.3%[57.5 µM]	nt	nt
Cc1ccc(CCNC(=O)c2cc3c(s2)-c2ccccc2OC3)cc1	i	-3.6%	8.7	-16.9%	?	i
CCN(CC)C(=O)CSc1nc2ccccc2c(=O)n1Cc1ccco1	i	2.5%	8.7	10.2%	-3.4%	i
Cc1cc(C)cc(NC(=O)c2cc(S(=O)(=O)N3CCC(C)CC3)cn2C)c1	i	-0.8%	4.2	89.1µM*	-19.3%	i
CCc1ccc(NS(=O)(=O)c2ccc3[nH]cc(C(=O)NC4CCCC4)c(=O)c3c2)cc1	i	-3.3%	?	?	i	i
CN(C)c1ccc(CNC(=O)C(Cc2ccccc2)NS(=O)(=O)c2ccc3c(c2)oc(=O)n3C)cc1 (stereo unspecified)	i	10.2%	94.3*	?	4.3%	i
Cc1cc2c(s1)c1cnn(Cc3ccc(Cl)cc3)c(=O)c1n2C	nt	nt	nt	89.1µM*	nt	nt
COc1ccccc1NC(=O)c1c(NCc2ccc(C)o2)sc2c1CCCCC2	i	1.5%	-18.6	28.2µM*	i	i
Cc1ccc(C(=O)Nc2noc3ccccc23)cc1	nt	nt	nt	25.1µM*	nt	nt
O=c1c2ccccc2nc2sc(Nc3ccc4c(c3)CCC4)nn12	nt	nt	nt	-10.9%	nt	nt
Cc1ccc(OCC(=O)Nc2cc(-c3nc4ccccc4[nH]3)ccc2C)c(C)c1	i	-2.5%	-6.0	?	-16.4%	i
NC(=O)C1CCN(S(=O)(=O)c2cc3c(cc2Cl)NC(=O)CO3)CC1	i	-9.9%	6.4	2.2%	i	i
CCOc1ccc(NS(=O)(=O)c2ccc3[nH]cc(C(=O)NCc4ccco4)c(=O)c3c2)cc1	i	0.0%	67.3*	?	4.8%	i
O=S(=O)(Nc1nccs1)c1ccc(Nc2nc(-c3ccccc3)cs2)cc1	nt	nt	nt	3.3%[57.5 µM]	nt	nt
COC(=O)c1cc(S(=O)(=O)NCC2CCN(Cc3cc(C)ccc3C)CC2)c[nH]1	i	2.5%	-12.7	-8.6%	i	i
Cc1ccc(-n2ncc(C(=O)NCCN3CCCC3)c2C2CCN(C(=O)OC(C)(C)C)CC2)cc1	i	2.4%	-21.7	?	i	i
CC1CCN(S(=O)(=O)c2ccc3c(c2)N(CC(=O)N2CCN(c4ccccc4)CC2)C(=O)CO3)CC1	i	-1.7%	-5.4	89.1µM*	i	i
SMILES	PTAP-TSG101 blk	GALK inh	GPR32 ag	NTMT1 inh	OvCa metastasis	B2AR arrestin ag
COc1cc(N)c(Cl)cc1C(=O)NC1CCN(CCCOc2ccc(F)cc2)CC1OC (stereo unspecified)	nt	nt	63.8*	-12.5%[57.5 µM]	nt	nt
CC(=O)C1CCN(c2ncc(-c3cccc(N(C)C)c3)s2)CC1	nt	nt	nt	-3.9%	nt	nt
Cc1ccc(N(C)C(=O)CN2C(=O)CCc3cc(S(=O)(=O)N4CCOCC4)ccc32)cc1	i	-0.8%	?	-0.8%	i	i
COc1cccc(NS(=O)(=O)c2ccc3[nH]c4c(c3c2)CCCCCC4)c1	i	0.1%	3.1	-3.0%	-21.7%	i
c1cncc(CNc2ncnc3ccc(-c4ccoc4)cc23)c1	nt	nt	nt	-8.9%	nt	nt
Cc1ccc(NCc2cccn2-c2nnc(N3CCC(C(=O)NC(C)C)CC3)s2)cc1	i	-1.6%	-22.3	89.1µM*	i	i
Cc1ccc(NC(=O)Cn2c(=O)ccc3cc(S(=O)(=O)N4CCC(C)CC4)ccc32)cc1C	i	1.0%	70.0*	4.7%	10.6%	i
O=C(NC1CCCCC1)c1c[nH]c2ccc(S(=O)(=O)Nc3ccccc3F)cc2c1=O	i	6.9%	101.5*	?	12.0%	i
CN(C(=O)c1c[nH]c2ccc(S(=O)(=O)Nc3cccc(C(F)(F)F)c3)cc2c1=O)C1CCCCC1	i	-0.2%	-13.2	8.1%	i	i
O=C(Nc1sc2c(c1C(=O)Nc1cccc(Cl)c1)CCCC2)c1cccs1	i	2.3%	-4.2	25.1µM*	i	i
COc1cccc(CNC(=O)Cn2c(=O)oc3cc(S(=O)(=O)N4CCCCCC4)ccc32)c1	i	-0.1%	75.9*	?	-2.5%	i
[O-][n+]1ccccc1SSc1cccc[n+]1[O-]	nt	nt	3.7	5.01µM*	nt	nt
COc1ccc(NC(=O)CN(C)S(=O)(=O)c2ccc3[nH]c4c(c3c2)CCCC4)cc1Cl	i	-7.1%	90.6*	2.0%	-14.3%	i
COc1ccc(CNC(=O)C(C)n2ccc3cc(S(=O)(=O)N4CCCC4)ccc32)cc1OC (stereo unspecified)	i	0.2%	-3.9	0.0%	7.4%	i

Screens from PubChem.
